In PubChem BioAssay (EPA / NIEHS) one finds outcome and AC50 data, which are given here for seven compounds.

Several values for one entry are separate records, joined by “and”; a condition that tells them apart may be missing. Equal entries are not always repeated. Activity calls are given as the source filed them. How the source made its calls: active means hit-call score of the fitted dose curve at least 0.9, where 1 is the maximum; inactive means score below 0.9.

Test [1] can be described thus: APR_HepG2_CellLoss_72hr: Apredica 72-hour HepG2 Assay for Cell Loss (AID 2282915). The note with it: high-content imaging. The essentials: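 Cell number comes from Hoechst 33342-labelled nuclei, imaged at 20x after 3.7% formaldehyde fixation. Dosing was 0.39–200 uM, ten concentrations in duplicate, 0.5% DMSO final, for 72 h. Bidirectional fit relative to DMSO baseline.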

The nature of test [2]: APR_HepG2_P-H2AX_72hr: Apredica 72-hour HepG2 Assay for H2AX Phosphorylation (AID 2282916).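 Further: phospho-histone H2A.x immunostain intensity per cell marking DNA damage.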 The note with it: imaging, actives raise or lower the signal. The gist of the method: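 Phospho-histone H2A.x immunofluorescence, multiplexed with Hoechst and c-Jun, quantified by high-content imaging. Compounds applied to HepG2 for 72 h across ten concentrations (0.39–200 uM, 0.5% DMSO), in duplicate; DMSO baseline.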

The nature of test [3]: APR_HepG2_MitoticArrest_72hr: Apredica 72-hour HepG2 Assay for Mitotic Arrest (AID 2282918). To be noted: high-content imaging, actives raise or lower the signal. The essentials:
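Mitotic arrest in HepG2 is scored from phospho-histone H3 staining after 72 hr dosing across 0.39–200 uM, with DMSO at 0.5% v/v. Nuclei are identified by Hoechst 33342 and fluorescence intensity is quantified per cell.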

Test [4] can be described thus: APR_HepG2_MicrotubuleCSK_72hr: Apredica 72-hour HepG2 Assay for Microtubule CSK Stabilty (AID 2282919). To be noted: HepG2 microtubule cytoskeleton, high-content imaging, actives raise or lower the signal. The gist of the method: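 High-content imaging of alpha-tubulin staining in fixed HepG2 cells after 72 hr treatment with ten concentrations from 0.39 to 200 uM (0.5% DMSO). Fitting was bidirectional against DMSO; taxol served as positive control.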

A short description of test [5]: APR_HepG2_P-H2AX_24hr: Apredica 24-hour HepG2 Assay for H2AX Phosphorylation (AID 2282920). To be noted: high-content imaging, actives raise or lower the signal. The essentials: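 Signal comes from a FITC-labeled secondary detecting phospho-histone H2A.x in fixed HepG2 cells, quantified by automated imaging at 20x. Dosing ran 24 hr across 0.39–200 uM with 0.5% v/v DMSO.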

Test [6] in a line: APR_HepG2_StressKinase_72hr: Apredica 72-hour HepG2 Assay for Stress Kinase (AID 2282921). The note with it: HepG2 stress kinase (phospho-c-Jun) imaging, actives raise or lower the signal. The gist of the method:
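Stress kinase signal is phospho-c-Jun immunofluorescence (1:500 primary, Cy3 secondary) in fixed, permeabilized human HepG2 cells imaged at 20x. Exposure lasted 72 hr over ten concentrations from 0.39 to 200 uM, 0.5% DMSO, in duplicate. Bidirectional fit versus DMSO.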

Test [7] in a line: APR_HepG2_StressKinase_24hr: Apredica 24-hour HepG2 Assay for Stress Kinase (AID 2282922). To be noted: HepG2 stress kinase (phospho-c-Jun) imaging, actives raise or lower the signal. The essentials:
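High-content imaging of phospho-c-Jun immunofluorescence in fixed, permeabilized HepG2 cells after 24 h dosing. Ten concentrations, 0.39 to 200 uM, run in duplicate at 0.5% v/v DMSO; gain or loss of signal versus DMSO.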

Test [8] in a line: APR_HepG2_p53Act_72hr: Apredica 72-hour HepG2 Assay for p53 Activation (AID 2282923).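 Further: average cellular p53 protein immunofluorescence intensity in HepG2 cells.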 To be noted: high-content imaging, actives raise or lower the signal. The essentials: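 After 72 h with compound (ten points, 0.39 to 200 uM, final DMSO 0.5% v/v), fixed HepG2 cells were labelled with sheep anti-p53 and Hoechst 33342 and imaged; gain or loss versus DMSO scored.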
The nature of test [9]: APR_HepG2_MitoMass_72hr: Apredica 72-hour HepG2 Assay for Mitochondrial Mass (AID 2282924).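 Further: MitoTracker Red CMXRos stain intensity per cell imaged as mitochondrial mass.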 The note with it: high-content imaging, actives raise or lower the signal. The essentials: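 Readout is imaged MitoTracker Red (250 nM, 30 min, pre-fixation) signal, fitted bidirectionally against DMSO baseline. Human HepG2 liver cells received compound 0.39–200 uM in duplicate for 72 hr, final DMSO 0.5%.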

Test [10] is described as follows: APR_HepG2_NuclearSize_72hr: Apredica 72-hour HepG2 Assay for Nuclear Size (AID 2282925). To be noted: high-content imaging, actives raise or lower the signal. The gist of the method: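 Nuclear size was read by high-content imaging of Hoechst 33342 stain after formaldehyde fixation. Compounds ran 72 h on HepG2 at 0.39 to 200 uM, with final DMSO 0.5% v/v. Curves fitted both directions relative to DMSO control.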

The nature of test [11]: ATG_CRE_CIS: Attagene CIS-FACTORIAL HepG2 Assay for human cAMP Responsive Element (CRE) binding protein 3 (AID 2282926). The note with it: HepG2 CRE cis-reporter, Attagene multiplexed mRNA; actives raise or lower the signal. The gist of the method: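 Cells carrying cis-regulated reporter constructs respond through their own endogenous factors. After 24 h treatment, RNA is reverse-transcribed, amplified, labelled and sized by capillary electrophoresis; up- and down-regulation are both scored against vehicle.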

Test [12] has as its target CCAAT/enhancer-binding protein beta (Homo sapiens) (UniProt P17676). Kind of test: ATG_C_EBP_CIS: Attagene CIS-FACTORIAL HepG2 Assay for human CCAAT/Enhancer Binding Protein (C/EBP) beta (AID 2282927). To be noted: HepG2 Attagene cis-factorial transcription factor reporter; actives raise or lower the signal. The gist of the method: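 Changes in reporter mRNA, rather than exogenous chimeric receptor activity, reflect native C/EBP signalling in transfected HepG2 cells dosed for 24 h; transcripts are detected by RT-PCR and capillary electrophoresis.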

Test [13] in a line: ATG_DR4_LXR_CIS: Attagene CIS-FACTORIAL HepG2 Assay for human Liver X Receptor (LXR), DR4 submotif (AID 2282929). To be noted: HepG2 Attagene DR4 cis-reporter, mRNA transcription; actives raise or lower the signal. The essentials:
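Cells were transfected with multiple reporter transcription units, exposed to chemicals for 24 hours, then lysed for RNA. Reporter mRNA induction was measured by RT-PCR with capillary electrophoresis detection and fitted in both directions relative to DMSO.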

A short description of test [14]: ATG_AP_1_CIS: Attagene CIS-FACTORIAL HepG2 Assay for human Activator Protein 1 (AP-1) (AID 2282931). To be noted: HepG2 Attagene cis-factorial AP-1 reporter mRNA; actives raise or lower the signal. The gist of the method: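 Endogenous transcription-factor activity in human HepG2 liver cells is read through a cis-promoter reporter transcript, sampled 24 h after dosing. Detection uses RT-PCR with capillary electrophoresis; values come from bidirectional fitting relative to DMSO.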

A short description of test [15]: ATG_AP_2_CIS: Attagene CIS-FACTORIAL HepG2 Assay for human Activator Protein 2 (AP-2) (AID 2282932). The note with it: HepG2 AP-2 cis-reporter, Attagene transcription factor profiling; actives raise or lower the signal. The gist of the method: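 Endogenous transcription factor activity is reported through transfected multiplex reporter constructs in HepG2, after 24 h of compound exposure. Transcripts were quantified by RT-PCR and capillary electrophoresis of fluorescent fragments. Bidirectional fit against DMSO.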

Test [16] can be described thus: ATG_BRE_CIS: Attagene CIS-FACTORIAL HepG2 Assay for human Bone Morphogenetic Protein (BMP) Response Element (BRE) (AID 2282933). The note with it: HepG2 BMP response element reporter, Attagene transcription factor profiling; actives raise or lower the signal. The gist of the method: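 After a 24 h chemical treatment, transiently transfected HepG2 cells were lysed for RNA; reporter transcripts were quantified by fluorescent RT-PCR and capillary electrophoresis, normalised to DMSO.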

In test [17] the target is Retinoic acid receptor alpha (Homo sapiens) (UniProt P10276). Kind of test: ATG_DR5_RAR_CIS: Attagene CIS-FACTORIAL HepG2 Assay for human Retinoic Acid Receptor Alpha (RARE), DR5 submotif (AID 2282934). The note with it: HepG2 Attagene cis-factorial RARE DR5 reporter, mRNA; actives raise or lower the signal. The essentials:
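HepG2, transient cis-reporter transfection, 24 h exposure. mRNA readout: RT-PCR, FAM label, HpaI cut, capillary electrophoresis. DMSO baseline, gain/loss fitting.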

The target in test [18] is Aryl hydrocarbon receptor (Homo sapiens) (UniProt P35869). The test can be described thus: ATG_Ahr_CIS: Attagene CIS-FACTORIAL HepG2 Assay for human Aryl Hydrocarbon Receptor (Ahr) (AID 2282930). To be noted: HepG2 AhR cis-factorial reporter transcription; actives raise or lower the signal. The gist of the method: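 HepG2, transient MRTU (cis) transfection, 24 h exposure. RNA → cDNA → PCR → 6-FAM primer extension → HpaI 2 h 37 C → CE. Fit: bidirectional, DMSO baseline.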

A short description of test [19]: ATG_CMV_CIS: Attagene CIS-FACTORIAL HepG2 Assay for human CMV (Internal Marker) (AID 2282928).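 Further: endpoint acts as a background internal control marker rather than a target.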 The note with it: HepG2 CMV promoter reporter, transcription factor profiling; actives raise or lower the signal. The essentials:
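Fluorescence intensity of RT-PCR-derived reporter fragments, resolved by capillary electrophoresis, gives the signal. HepG2 liver cells bearing transfected cis-element reporters were treated 24 h; activity in either direction was fit relative to DMSO-treated controls.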

Sequence of Aryl hydrocarbon receptor (Homo sapiens) (P35869 whole entry, looked up): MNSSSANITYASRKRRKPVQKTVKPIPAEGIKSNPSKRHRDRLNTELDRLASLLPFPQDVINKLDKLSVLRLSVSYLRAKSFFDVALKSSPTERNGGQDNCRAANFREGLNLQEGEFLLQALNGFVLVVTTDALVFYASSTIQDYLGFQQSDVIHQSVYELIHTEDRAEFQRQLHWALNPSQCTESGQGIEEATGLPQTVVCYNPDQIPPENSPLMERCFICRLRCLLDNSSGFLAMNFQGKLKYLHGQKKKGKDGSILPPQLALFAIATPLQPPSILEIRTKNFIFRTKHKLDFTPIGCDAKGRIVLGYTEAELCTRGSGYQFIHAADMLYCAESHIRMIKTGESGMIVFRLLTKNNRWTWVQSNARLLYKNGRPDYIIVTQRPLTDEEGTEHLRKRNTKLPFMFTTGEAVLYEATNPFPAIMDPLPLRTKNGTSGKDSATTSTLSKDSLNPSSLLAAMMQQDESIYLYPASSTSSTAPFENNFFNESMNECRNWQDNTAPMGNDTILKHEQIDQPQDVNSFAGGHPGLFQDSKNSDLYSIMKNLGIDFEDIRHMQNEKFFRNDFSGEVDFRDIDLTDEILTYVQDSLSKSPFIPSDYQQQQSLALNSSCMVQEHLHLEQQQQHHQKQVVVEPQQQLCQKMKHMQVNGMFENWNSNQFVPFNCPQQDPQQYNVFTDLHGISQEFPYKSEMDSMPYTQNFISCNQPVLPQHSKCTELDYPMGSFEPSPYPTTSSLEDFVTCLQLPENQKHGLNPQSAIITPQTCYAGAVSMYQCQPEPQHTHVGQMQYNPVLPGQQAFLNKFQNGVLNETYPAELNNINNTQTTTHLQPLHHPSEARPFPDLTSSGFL
Sequence of CCAAT/enhancer-binding protein beta (Homo sapiens) (P17676 whole entry, looked up): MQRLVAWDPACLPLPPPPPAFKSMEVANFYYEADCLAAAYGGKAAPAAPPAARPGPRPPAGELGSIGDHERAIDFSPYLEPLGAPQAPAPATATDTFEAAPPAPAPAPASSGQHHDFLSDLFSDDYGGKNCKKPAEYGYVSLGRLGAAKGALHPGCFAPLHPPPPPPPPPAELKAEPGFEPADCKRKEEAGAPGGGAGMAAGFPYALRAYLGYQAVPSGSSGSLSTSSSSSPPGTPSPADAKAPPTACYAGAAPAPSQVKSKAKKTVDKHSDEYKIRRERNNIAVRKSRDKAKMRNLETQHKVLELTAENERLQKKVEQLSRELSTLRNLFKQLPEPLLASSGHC
Sequence of Retinoic acid receptor alpha (Homo sapiens) (P10276 whole entry, looked up): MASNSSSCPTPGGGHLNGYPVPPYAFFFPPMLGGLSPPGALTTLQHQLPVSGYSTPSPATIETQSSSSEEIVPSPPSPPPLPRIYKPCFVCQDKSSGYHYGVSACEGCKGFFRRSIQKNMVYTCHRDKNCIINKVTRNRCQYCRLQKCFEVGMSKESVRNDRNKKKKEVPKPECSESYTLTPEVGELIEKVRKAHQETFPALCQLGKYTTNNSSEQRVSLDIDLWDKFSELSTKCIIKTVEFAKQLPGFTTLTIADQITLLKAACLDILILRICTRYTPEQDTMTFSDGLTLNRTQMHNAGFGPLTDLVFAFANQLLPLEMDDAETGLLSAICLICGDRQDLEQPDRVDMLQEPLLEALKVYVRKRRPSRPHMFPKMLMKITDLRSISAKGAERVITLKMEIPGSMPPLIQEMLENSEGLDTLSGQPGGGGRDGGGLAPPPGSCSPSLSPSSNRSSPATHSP

With `CCCc1ccccc1`, the compound was classed as inactive in [1], in [2], in test [3], in test [4], in test [5] and in [6]. The outcome in test [7], in test [8], in [9], in [10], in test [11] and in [12] was inactive. Moreover, the call in test [13], in [14], in [15], in test [16] and in [17] was inactive.
Usually AC50 stands for the midpoint of the concentration-response curve, whichever way the signal moves. Consider `NC(=O)NN=Cc1ccc([N+](=O)[O-])o1`, for which the half-maximal activity concentration (AC50) was 67.8 µM (active) in test [1]; 77.3 µM (active) in test [2]; 68.7 µM (active) in test [3]; 85.4 µM (active) in test [4]; 72 µM (active) in test [5]; 67.3 µM (active) in [8]. In addition, the half-maximal activity concentration (AC50) in test [14] is 64.4 µM (active). The result in [6], in test [7], in [9], in [10], in test [11] and in [12] was inactive. Also, the compound was classed as inactive in test [13], in [18], in test [15] and in test [16].
Consider `CCCCN1C(=O)[C@@H]([C@H](O)C2CCCCC2)NC(=O)C12CCN(Cc1ccc(Oc3ccc(C(=O)O)cc3)cc1)CC2`, for which the AC50 in [1] was 48.1 µM (active); in test [2], 46.4 µM (active); in test [3], 54.3 µM (active); in [5] it was 67.8 µM (active); in test [6] it was 39.9 µM (active); in test [8] it was 38.7 µM (active). The AC50 in test [12] is 32.9 µM (active); in test [13], 71.5 µM (active). Also, the compound was classed as inactive in test [4], in [7], in [9], in test [10], in test [11] and in test [18]. In addition, the compound was called inactive in test [14] and in [15].
Take `c1ccc2c(c1)-c1cccc3c1c-2cc1ccccc13`: the AC50 in test [1] was 7.58 µM (active); in test [2], 0.0391 µM (active); in test [9], 0.0391 µM (active); in test [18] it was 57 nM (active) and 28.1 µM (active). Moreover, the compound was classed as inactive in test [3], in [4], in [5], in test [6], in test [7] and in [10]. For the same compound, the call in test [11], in test [12], in test [19], in test [13], in [14] and in test [15] was inactive. Also, the call in [17] was inactive.
In the case of `O=S1(=O)CCCO1`, the call in test [1], in [2], in test [3], in test [4], in test [5] and in [6] was inactive. In addition, the compound was classed as inactive in [7], in [8], in test [9], in [10], in test [11] and in test [12]. For the same compound, the call in test [13], in [18], in test [14], in test [15] and in test [16] was inactive.
Consider `OCCOCCOCCO`, for which the result in test [1], in test [2], in test [3], in test [4], in test [5] and in test [6] was inactive. Besides, the call in test [7], in test [8], in test [9], in test [10], in test [11] and in [12] was inactive. The outcome in test [19], in test [13], in test [14], in [15] and in test [16] was inactive.
In the case of `COCc1nnc(-c2ccc[n+]([O-])c2)n1-c1c(Cl)c(Cl)cc2[nH]c(=O)c(=O)[nH]c12`, the call in test [1], in test [2], in [3], in [4], in test [5] and in test [6] was inactive. Moreover, the compound was classed as inactive in [7], in [9], in test [10], in test [11], in test [12] and in test [19]. The call in test [13], in [18], in [14], in [15], in [16] and in test [17] was inactive.
